According to PubChem BioAssay AID1159580 (chemical genetic matrix, 2015):
Several values for one entry are separate records, joined by “and”; a condition that tells them apart may be missing. Equal entries are not always repeated. Hit rate of the full screen: of about 5,500 compounds, about 2,000 (36%) were called active. Roughly 18% stayed inconclusive and do not appear here. Cut-off read from the data, not from the text of the source: active = normalized growth mostly below about 0.91 (no sharp cut-off); inconclusive = no clear call, values can overlap the other calls; inactive = mostly above about 0.92. Some of the results follow.

Assay: chemical genetic growth profiling, strain panel (AID 1159580);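 note: tested at 20 µM; growth read once vehicle control cultures reached saturation at 30 °C; 1 = growth at the plate median or of vehicle wells; lower values mean less growth of the strain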
Conditions: S. cerevisiae deletion strains, growth OD

Measured: normalized growth

CC(=O)O[C@@H]1CC[C@@]2(C)C(CC[C@]3(C)C2CC=C2C4CC(C)(C)CC[C@]4(C(=O)O)CC[C@]23C)C1(C)C (stereo partly drawn)
active: locus YDR069C, strain doa4, hits give low values 0.84 | locus YGL173C, strain kem1, hits give low values 0.902 | locus YHR027C, strain rpn1, hits give low values 0.913 | locus YMR058W, strain fet3, hits give low values 0.655 | locus YNL209W, strain ssb2, hits give low values 0.793 | locus YOR106W, strain vam3, hits give low values 0.852 | locus YPL051W, strain arl3, hits give low values 0.833
inactive: locus YAL021C, strain ccr4, hits give low values 0.949 | locus YAL026C, strain drs2, hits give low values 0.957 | locus YAL030W, strain snc1, hits give low values 0.98 | locus YBL061C, strain skt5, hits give low values 0.955 | locus YBR009C, strain hhf1, hits give low values 1.01 | locus YBR021W, strain FUR4, hits give low values 1 | locus YBR023C, strain chs3, hits give low values 0.918 | locus YBR171W, strain sec66, hits give low values 1 | locus YBR229C, strain ROT2, hits give low values 0.992 | locus YBR231C, strain swc5, hits give low values 0.913 | locus YBR279W, strain paf1, hits give low values 0.982 | locus YCL011C, strain gbp2, hits give low values 0.965 | locus YCL016C, strain dcc1, hits give low values 0.96 | locus YCL029C, strain bik1, hits give low values 0.996 | locus YCL061C, strain MRC1, hits give low values 1 | locus YCL069W, strain vba3, hits give low values 1.01 | locus YCR088W, strain abp1, hits give low values 1.01 | locus YDL005C, strain med2, hits give low values 0.99 | locus YDL035C, strain GPR1, hits give low values 1.05 | locus YDL040C, strain nat1, hits give low values 1 | locus YDL074C, strain BRE1, hits give low values 1.07 | locus YDL101C, strain DUN1, hits give low values 0.975 | locus YDL134C, strain PPH21, hits give low values 0.974 | locus YDL185W, strain tfp1, hits give low values 0.976 | locus YDL192W, strain arf1, hits give low values 1.01 | locus YDR001C, strain nth1, hits give low values 1.01 | locus YDR101C, strain arx1, hits give low values 1.02 | locus YDR137W, strain rgp1, hits give low values 1.02 | locus YDR159W, strain sac3, hits give low values 1.03 | locus YDR162C, strain NBP2, hits give low values 1.03 | locus YDR195W, strain ref2 1.04 | locus YDR297W, strain sur2, hits give low values 0.939 | locus YDR318W, strain mcm21, hits give low values 1.01 | locus YDR334W, strain swr1, hits give low values 0.985 | locus YDR335W, strain msn5, hits give low values 0.957 | locus YDR388W, hits give low values 0.983 | locus YDR392W, strain spt3, hits give low values 0.95 | locus YDR502C, strain sam2, hits give low values 0.978 | locus YEL003W, strain gim4, hits give low values 0.976 | locus YEL037C, strain rad23, hits give low values 0.99 | locus YEL061C, strain CIN8 (second series), hits give low values 1.01 | locus YEL061C, strain CIN8, hits give low values 1 | locus YER015W, strain faa2, hits give low values 0.936 | locus YER016W, strain bim1, hits give low values 0.965 | locus YER110C, hits give low values 0.976 | locus YER111C, strain swi4, hits give low values 0.96 | locus YER155C, strain BEM2 (second series), hits give low values 0.964 | locus YER155C, strain BEM2, hits give low values 0.985 | locus YER167W, strain BCK2, hits give low values 1.01 | locus YFR010W, strain ubp6, hits give low values 0.949 | locus YGL078C, strain dbp3, hits give low values 0.977 | locus YGL086W, strain mad1, hits give low values 1.04 | locus YGL167C, strain pmr1, hits give low values 0.986 | locus YGL227W, strain vid30, hits give low values 1.01 | locus YGL240W, strain doc1, hits give low values 1.08 | locus YGL248W, strain PDE1, hits give low values 0.998 | locus YGL253W, strain hxk2, hits give low values 0.984 | locus YGR135W, strain pre9, hits give low values 0.954 | locus YGR229C, strain SMI1, hits give low values 0.988 | locus YGR252W, strain gcn5, hits give low values 0.982 | locus YHR013C, strain ard1, hits give low values 0.933 | locus YHR030C, strain SLT2, hits give low values 0.983 | locus YHR079C, strain IRE1 (second series), hits give low values 0.983 | locus YHR079C, strain IRE1, hits give low values 0.974 | locus YHR094C, strain hxt1, hits give low values 0.987 | locus YHR129C, strain ARP1, hits give low values 0.995 | locus YHR142W, strain chs7, hits give low values 0.958 | locus YHR200W, strain rpn10, hits give low values 0.987 | locus YIL066C, strain RNR3, hits give low values 1.03 | locus YIL073C, strain SPO22, hits give low values 1.01 | locus YIL125W, strain kgd1, hits give low values 0.999 | locus YIR030C, strain dcg1, hits give low values 0.985 | locus YJL092W, strain hpr5, hits give low values 1.01 | locus YJL095W, strain BCK1 (second series), hits give low values 0.966 | locus YJL095W, strain BCK1, hits give low values 1.01 and 0.986 | locus YJL115W, strain asf1, hits give low values 1.01 | locus YJL129C, strain trk1, hits give low values 1.02 | locus YJL134W, strain LCB3, hits give low values 0.996 | locus YJL154C, strain vps35, hits give low values 1.03 | locus YJL164C, strain tpk1, hits give low values 0.927 | locus YJL166W, strain qcr8, hits give low values 0.953 | locus YJL168C, strain set2, hits give low values 0.987 | locus YJL187C, strain SWE1 (second series), hits give low values 0.976 | locus YJR043C, strain POL32, hits give low values 1.06 | locus YJR066W, strain TOR1, hits give low values 0.882 | locus YKL009W, strain mrt4, hits give low values 1.03 | locus YKL068W, hits give low values 1.02 | locus YKL085W, strain MDH1 (second series), hits give low values 1.04 | locus YKL085W, strain MDH1, hits give low values 1.04 | locus YKL160W, strain elf1, hits give low values 0.954 | locus YKL190W, strain CNB1, hits give low values 1.03 | locus YKR001C, strain vps1, hits give low values 1 | locus YKR026C, strain gcn3, hits give low values 1.01 | locus YKR091W, strain srl3, hits give low values 1 | locus YLL001W, strain dnm1, hits give low values 1.01 | locus YLL026W, hits give low values 1 | locus YLL041C, strain sdh2, hits give low values 0.996 | locus YLR027C, strain aat2, hits give low values 0.981 | locus YLR039C, strain RIC1, hits give low values 1.1 | locus YLR058C, strain SHM2, hits give low values 0.989 | locus YLR102C, strain apc9, hits give low values 0.981 | locus YLR113W, strain HOG1, hits give low values 0.975 | locus YLR221C, strain rsa3, hits give low values 0.954 | locus YLR258W, strain gsy2, hits give low values 0.98 | locus YLR262C, strain YPT6 (second series), hits give low values 0.886 | locus YLR262C, strain YPT6, hits give low values 1.14 | locus YLR268W, strain sec22, hits give low values 1.01 | locus YLR320W, strain mms22, hits give low values 0.968 | locus YLR330W, strain CHS5, hits give low values 1 | locus YLR342W, strain FKS1 (second series), hits give low values 1.05 | locus YLR342W, strain FKS1, hits give low values 0.919 | locus YLR357W, strain rsc2, hits give low values 0.893 | locus YLR370C, strain arc18, hits give low values 0.957 | locus YLR371W, strain rom2, hits give low values 0.991 | locus YLR384C, strain iki3, hits give low values 0.981 | locus YLR418C, strain cdc73, hits give low values 0.984 | locus YML016C, strain PPZ1, hits give low values 0.99 | locus YML032C, strain rad52, hits give low values 1.01 | locus YML120C, strain ndi1, hits give low values 0.999 | locus YML124C, strain tub3, hits give low values 0.99 | locus YMR078C, strain ctf18, hits give low values 0.977 | locus YMR125W, strain sto1, hits give low values 1.01 | locus YMR129W, hits give low values 1.01 | locus YMR205C, strain PFK2, hits give low values 0.991 | locus YMR223W, strain ubp8, hits give low values 0.985 | locus YMR231W, strain pep5, hits give low values 0.99 | locus YMR263W, strain SAP30, hits give low values 0.985 | locus YMR307W, strain GAS1, hits give low values 0.985 | locus YNL067W, strain RPL9B, hits give low values 0.973 | locus YNL071W, strain lat1, hits give low values 1.02 | locus YNL153C, strain GIM3, hits give low values 0.988 | locus YNL183C, strain NPR1, hits give low values 0.914 | locus YNL233W, strain BNI4, hits give low values 0.991 | locus YNL248C, strain rpa49, hits give low values 1.03 | locus YNL250W, strain rad50, hits give low values 0.959 | locus YNL271C, strain bni1, hits give low values 0.981 | locus YNL298W, strain CLA4, hits give low values 0.995 | locus YNL307C, strain MCK1, hits give low values 0.985 | locus YNL322C, strain KRE1 (second series), hits give low values 0.988 | locus YNR049C, strain mso1, hits give low values 1.01 | locus YNR052C, strain pop2, hits give low values 0.985 | locus YOL012C, strain htz1 0.851 | locus YOL147C, strain pex11, hits give low values 1.01 | locus YOR001W, strain rrp6, hits give low values 1.02 | locus YOR061W, strain CKA2, hits give low values 1.04 | locus YOR069W, strain VPS5, hits give low values 0.989 | locus YOR070C, strain gyp1, hits give low values 0.986 | locus YOR080W, strain dia2, hits give low values 1 | locus YOR083W, strain WHI5, hits give low values 0.968 | locus YOR136W, strain idh2, hits give low values 0.979 | locus YOR144C, strain elg1, hits give low values 0.981 | locus YOR184W, strain ser1, hits give low values 1.05 | locus YOR231W, strain MKK1, hits give low values 0.966 | locus YOR265W, strain rbl2, hits give low values 0.984 | locus YOR270C, strain vph1, hits give low values 0.946 | locus YOR290C, strain snf2, hits give low values 0.983 | locus YOR316C, strain cot1, hits give low values 0.98 | locus YPL078C, strain atp4, hits give low values 0.992 | locus YPL106C, strain sse1, hits give low values 0.923 | locus YPL240C, strain hsp82, hits give low values 0.985 | locus YPL256C, strain CLN2, hits give low values 0.982 | locus YPR119W, strain clb2, hits give low values 0.981 | locus YPR141C, strain kar3, hits give low values 0.982 | locus YPR163C, strain tif3, hits give low values 0.991 | locus YPR167C, strain met16, hits give low values 0.987 | strain wtn01, hits give low values 1.03
